Experiments:
Experiment in all cases: HT-SELEX; 20 mM HEPES pH 7, 140 mM KCl, 5 mM NaCl, 1 mM K2HPO4, 2 mM MgSO4, 100 uM EGTA, ZnSO4, 0.1% Tween20; room temperature, 1 h; high values mean tight binding
Conditions in all cases: protein: ivt; tags: eGFP (N-terminal); dsDNA, one strand shown
ZNF721 full-length = ZNF721 full-length (Homo sapiens, UniProt Q8TF20-2 1-923)
Method in brief: (§1)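 In HEPES/KCl low-stringency buffer with Tween20, a bead-immobilised tagged transcription factor (full-length or DNA-binding-domain fragment, from HEK293 lysate or cell-free extract) was incubated with a randomized 40-base DNA library for 1 h at room temperature. DNA retained after washing was heat-eluted, amplified by PCR over successive cycles and Illumina-sequenced, giving ~3 million 60 bp reads per sample. The reported binding signal, a relative k-mer count in those selected reads, rises with tighter binding.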

ZNF721 DBD1 = ZNF721 DBD1 (Homo sapiens, UniProt Q8TF20-2 29-461)
Chain of ZNF721 DBD1 (Q8TF20 17-449): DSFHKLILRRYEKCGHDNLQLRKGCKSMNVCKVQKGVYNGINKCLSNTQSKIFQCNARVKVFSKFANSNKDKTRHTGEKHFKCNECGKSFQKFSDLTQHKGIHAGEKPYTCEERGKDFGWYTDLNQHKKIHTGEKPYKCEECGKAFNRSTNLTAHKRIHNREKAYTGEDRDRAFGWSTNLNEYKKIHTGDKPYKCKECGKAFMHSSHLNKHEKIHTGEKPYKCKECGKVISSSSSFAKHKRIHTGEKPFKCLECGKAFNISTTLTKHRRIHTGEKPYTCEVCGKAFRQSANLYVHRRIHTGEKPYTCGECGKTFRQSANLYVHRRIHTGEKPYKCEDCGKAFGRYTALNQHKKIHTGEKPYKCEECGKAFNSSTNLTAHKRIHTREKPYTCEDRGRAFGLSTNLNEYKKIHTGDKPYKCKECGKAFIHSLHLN
Method in brief: as §1

ZNF721 DBD2 = ZNF721 DBD2 (Homo sapiens, UniProt Q8TF20-2 395-923)
Chain of ZNF721 DBD2 (Q8TF20 383-911): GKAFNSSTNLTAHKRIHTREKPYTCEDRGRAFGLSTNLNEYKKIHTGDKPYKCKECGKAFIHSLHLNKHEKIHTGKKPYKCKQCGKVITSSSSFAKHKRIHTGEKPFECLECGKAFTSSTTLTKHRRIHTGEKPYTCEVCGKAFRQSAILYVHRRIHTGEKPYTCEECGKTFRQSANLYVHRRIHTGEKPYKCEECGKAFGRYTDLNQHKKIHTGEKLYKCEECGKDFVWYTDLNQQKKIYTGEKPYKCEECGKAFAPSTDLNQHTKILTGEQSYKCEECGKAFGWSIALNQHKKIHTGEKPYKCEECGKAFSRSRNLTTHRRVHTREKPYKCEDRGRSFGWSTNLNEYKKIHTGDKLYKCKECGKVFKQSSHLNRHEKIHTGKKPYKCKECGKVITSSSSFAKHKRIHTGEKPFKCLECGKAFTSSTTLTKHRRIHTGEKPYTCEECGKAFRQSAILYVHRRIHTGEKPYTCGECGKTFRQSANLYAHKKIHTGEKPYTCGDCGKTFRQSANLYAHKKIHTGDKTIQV
Method in brief: as §1

Chain of ZNF721 full-length (Q8TF20 other isoform, or with tags, fused parts or gaps): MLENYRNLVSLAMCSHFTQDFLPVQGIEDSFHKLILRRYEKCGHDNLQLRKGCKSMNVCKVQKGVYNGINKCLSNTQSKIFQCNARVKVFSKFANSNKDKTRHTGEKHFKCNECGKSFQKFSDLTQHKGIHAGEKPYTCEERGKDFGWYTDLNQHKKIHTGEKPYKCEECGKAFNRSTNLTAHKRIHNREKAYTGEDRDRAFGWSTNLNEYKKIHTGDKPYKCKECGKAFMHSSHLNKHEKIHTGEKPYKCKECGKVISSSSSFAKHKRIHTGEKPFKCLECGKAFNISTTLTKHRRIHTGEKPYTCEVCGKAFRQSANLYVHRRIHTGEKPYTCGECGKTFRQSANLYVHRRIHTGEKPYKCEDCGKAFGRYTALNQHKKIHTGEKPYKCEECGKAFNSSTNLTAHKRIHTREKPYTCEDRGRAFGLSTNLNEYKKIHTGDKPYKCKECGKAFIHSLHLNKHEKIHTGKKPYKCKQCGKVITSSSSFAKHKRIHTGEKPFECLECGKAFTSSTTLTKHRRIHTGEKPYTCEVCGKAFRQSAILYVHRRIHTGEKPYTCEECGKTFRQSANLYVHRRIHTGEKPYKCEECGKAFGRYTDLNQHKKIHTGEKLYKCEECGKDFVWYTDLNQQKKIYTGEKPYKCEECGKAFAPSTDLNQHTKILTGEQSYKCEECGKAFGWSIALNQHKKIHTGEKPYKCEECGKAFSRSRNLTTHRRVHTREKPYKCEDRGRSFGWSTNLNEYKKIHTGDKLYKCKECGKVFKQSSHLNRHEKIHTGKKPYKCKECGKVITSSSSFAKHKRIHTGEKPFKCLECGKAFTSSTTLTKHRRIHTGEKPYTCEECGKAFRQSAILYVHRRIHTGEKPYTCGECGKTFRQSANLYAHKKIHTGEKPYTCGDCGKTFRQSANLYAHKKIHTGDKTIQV

Sequence | binding signal (ZNF721 full-length) | binding signal (ZNF721 DBD1) | binding signal (ZNF721 DBD2)
CCCCCCCGAC | 0.115 relative 10-mer count | 0.00408 relative 10-mer count | 0.00288 relative 10-mer count
GGCGGGGGGA | 0.126 relative 10-mer count | 0.00619 relative 10-mer count | 0.0024 relative 10-mer count
CCCTCCCCGC | 0.139 relative 10-mer count | 0.00555 relative 10-mer count | 0.00995 relative 10-mer count
ACCCACACCC | 0.108 relative 10-mer count | 0.00527 relative 10-mer count | 0.00527 relative 10-mer count
CAGCCCCCCC | 0.103 relative 10-mer count | 0.00284 relative 10-mer count | 0.0267 relative 10-mer count
GGGGGTGGGA | 0.205 relative 10-mer count | 0.0115 relative 10-mer count | 0.00312 relative 10-mer count
CCACCTCCCA | 0.127 relative 10-mer count | 0.0061 relative 10-mer count | 0.00384 relative 10-mer count
CCACGACCCC | 0.118 relative 10-mer count | 0.00344 relative 10-mer count | 0.003 relative 10-mer count
CGCCCGCCCC | 0.126 relative 10-mer count | 0.00408 relative 10-mer count | 0.00144 relative 10-mer count
CCCACCCACC | 0.425 relative 10-mer count | 0.0187 relative 10-mer count | 0.00899 relative 10-mer count
CCCCCCACCC | 0.415 relative 10-mer count | 0.0187 relative 10-mer count | 0.0036 relative 10-mer count
CCGTCCACCC | 0.103 relative 10-mer count | 0.00472 relative 10-mer count | 0.0036 relative 10-mer count
CCGCCCACCA | 0.143 relative 10-mer count | 0.00477 relative 10-mer count | 0.00156 relative 10-mer count
ACCCCCGCCC | 0.173 relative 10-mer count | 0.00619 relative 10-mer count | 0.00348 relative 10-mer count
AACAGGGTAT | 0.138 relative 10-mer count | 0.00119 relative 10-mer count | 0.2 relative 10-mer count
ACCACCACCC | 0.189 relative 10-mer count | 0.00679 relative 10-mer count | 0.00611 relative 10-mer count
CGTCCCCCCC | 0.126 relative 10-mer count | 0.00619 relative 10-mer count | 0.00108 relative 10-mer count
CCACCTACCC | 0.112 relative 10-mer count | 0.00527 relative 10-mer count | 0.00455 relative 10-mer count
AAAAAGCTAT | 0.425 relative 10-mer count | 0.225 relative 10-mer count | 0.00192 relative 10-mer count
AAAAAAAGGC | 0.162 relative 10-mer count | 0.00225 relative 10-mer count | 0.117 relative 10-mer count

Sequence | binding signal (ZNF721 full-length) | binding signal (ZNF721 DBD1) | binding signal (ZNF721 DBD2)
CCCCCTCACC | 0.149 relative 10-mer count | 0.00624 relative 10-mer count | 0.00372 relative 10-mer count
ACCCCCCCGC | 0.112 relative 10-mer count | 0.00248 relative 10-mer count | 0.003 relative 10-mer count
ATAAAAAAGC | 0.12 relative 10-mer count | 0.0221 relative 10-mer count | 0.0443 relative 10-mer count
GCCCGCCCCC | 0.106 relative 10-mer count | 0.00413 relative 10-mer count | 0.00132 relative 10-mer count
ACCCGCCCCA | 0.109 relative 10-mer count | 0.00307 relative 10-mer count | 0.0012 relative 10-mer count
AGGGGTGGGG | 0.2 relative 10-mer count | 0.00968 relative 10-mer count | 0.00372 relative 10-mer count
AAAAAAGAGT | 0.101 relative 10-mer count | 0.00665 relative 10-mer count | 0.0674 relative 10-mer count
CCGCCCCCAC | 0.178 relative 10-mer count | 0.00821 relative 10-mer count | 0.0036 relative 10-mer count
GGGGGGTGGA | 0.145 relative 10-mer count | 0.00615 relative 10-mer count | 0.00407 relative 10-mer count
CCTCCCCCTC | 0.15 relative 10-mer count | 0.00807 relative 10-mer count | 0.00467 relative 10-mer count
GCCCCCCGCC | 0.123 relative 10-mer count | 0.00477 relative 10-mer count | 0.003 relative 10-mer count
CTAAAAAAAA | 0.107 relative 10-mer count | 0.0111 relative 10-mer count | 0.0533 relative 10-mer count
CCCCGCACCC | 0.179 relative 10-mer count | 0.00812 relative 10-mer count | 0.00252 relative 10-mer count
CCACCCACCG | 0.143 relative 10-mer count | 0.00615 relative 10-mer count | 0.00731 relative 10-mer count
CCAACCCCCC | 0.169 relative 10-mer count | 0.0056 relative 10-mer count | 0.00144 relative 10-mer count
CCACGCCCAC | 0.102 relative 10-mer count | 0.00514 relative 10-mer count | 0.00431 relative 10-mer count
CCACCACCAC | 0.19 relative 10-mer count | 0.00688 relative 10-mer count | 0.00647 relative 10-mer count
CACCCCCACA | 0.116 relative 10-mer count | 0.00482 relative 10-mer count | 0.00779 relative 10-mer count
CCCCCGTCCC | 0.173 relative 10-mer count | 0.00642 relative 10-mer count | 0.00252 relative 10-mer count
CCCCCCCCCA | 0.16 relative 10-mer count | 0.00477 relative 10-mer count | 0.00312 relative 10-mer count

Sequence | binding signal (ZNF721 full-length) | binding signal (ZNF721 DBD1) | binding signal (ZNF721 DBD2)
CCCACACACC | 0.114 relative 10-mer count | 0.00449 relative 10-mer count | 0.00455 relative 10-mer count
CCCTCCCGCC | 0.161 relative 10-mer count | 0.00716 relative 10-mer count | 0.00503 relative 10-mer count
CACCCCCCAC | 0.248 relative 10-mer count | 0.0103 relative 10-mer count | 0.00527 relative 10-mer count
GGGTGGGTGA | 0.104 relative 10-mer count | 0.00505 relative 10-mer count | 0.0012 relative 10-mer count
CCCACGACCC | 0.107 relative 10-mer count | 0.00564 relative 10-mer count | 0.0018 relative 10-mer count
GGGGGAGGGA | 0.151 relative 10-mer count | 0.00936 relative 10-mer count | 0.00384 relative 10-mer count
CCCCACCAAC | 0.136 relative 10-mer count | 0.00638 relative 10-mer count | 0.00791 relative 10-mer count
CACCCACACC | 0.127 relative 10-mer count | 0.0061 relative 10-mer count | 0.00395 relative 10-mer count
CAACCACCCC | 0.13 relative 10-mer count | 0.00486 relative 10-mer count | 0.00252 relative 10-mer count
ACCCCCACCC | 0.267 relative 10-mer count | 0.0108 relative 10-mer count | 0.0036 relative 10-mer count
ACGCTTCATA | 0.122 relative 10-mer count | 0.2 relative 10-mer count | 0.00108 relative 10-mer count
GCAAAAAAAA | 0.118 relative 10-mer count | 0.0105 relative 10-mer count | 0.056 relative 10-mer count
GGGGAGGGGA | 0.125 relative 10-mer count | 0.00674 relative 10-mer count | 0.0036 relative 10-mer count
CACCCACCCG | 0.132 relative 10-mer count | 0.0039 relative 10-mer count | 0.00264 relative 10-mer count
CCACCCCTAC | 0.112 relative 10-mer count | 0.00449 relative 10-mer count | 0.0036 relative 10-mer count
ACCCACCACC | 0.214 relative 10-mer count | 0.0104 relative 10-mer count | 0.00791 relative 10-mer count
AGAAAAAAGC | 0.36 relative 10-mer count | 0.107 relative 10-mer count | 0.0556 relative 10-mer count
CACCCCGCCA | 0.108 relative 10-mer count | 0.00404 relative 10-mer count | 0.00455 relative 10-mer count
CCCGACCACC | 0.125 relative 10-mer count | 0.00491 relative 10-mer count | 0.00372 relative 10-mer count
ACCCACCCCA | 0.167 relative 10-mer count | 0.00798 relative 10-mer count | 0.00515 relative 10-mer count

Reference: publication PMC13541613, “GHT-SELEX demonstrates unexpectedly high intrinsic sequence specificity and complex DNA binding of many human transcription factors”
